S1P3 antag = S1P3 receptor antagonists, primary screen, cell-based; CHO S1P3 NFAT-BLA reporter, FRET fluorescence, antagonist mode; AID 485, 2006; hit rate 0.27% among 170,000; inhibition, % at 4.98 µM;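 active = inhibition above the plate cutoff, the mean inhibition of test wells on that plate plus 3 SD, cut at about 28% in these data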;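 also: cells challenged with S1P at its EC80 of 0.8 µM; blue over green emission ratio from cleaved BLA substrate after 4 h stimulation; 0% = S1P-stimulated wells and 100% = unstimulated DMSO-only wells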
Target sequence (Q99500 whole entry, looked up): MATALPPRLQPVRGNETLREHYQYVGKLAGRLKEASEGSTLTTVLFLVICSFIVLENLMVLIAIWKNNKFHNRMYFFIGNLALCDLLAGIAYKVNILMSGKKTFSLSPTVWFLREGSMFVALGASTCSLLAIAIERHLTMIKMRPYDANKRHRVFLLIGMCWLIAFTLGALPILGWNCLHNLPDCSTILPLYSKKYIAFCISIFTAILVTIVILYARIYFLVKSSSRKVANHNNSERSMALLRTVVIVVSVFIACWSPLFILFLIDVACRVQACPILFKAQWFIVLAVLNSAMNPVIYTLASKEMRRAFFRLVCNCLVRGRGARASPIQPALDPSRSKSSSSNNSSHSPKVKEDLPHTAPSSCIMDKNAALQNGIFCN
S1P4 agonist = S1P4 receptor agonists, primary screen, cell-based; AID 1509, 2009; activation, % at 4.98 µM; hit rate 0.35% among 220,000; S1P4-expressing cell line, agonist reporter assay; Sphingosine 1-phosphate receptor 4 (Homo sapiens), O95977; in the data active = activation above about 11%;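 also: 0% = DMSO vehicle and 100% = reference agonist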
Target sequence (O95977 whole entry, looked up): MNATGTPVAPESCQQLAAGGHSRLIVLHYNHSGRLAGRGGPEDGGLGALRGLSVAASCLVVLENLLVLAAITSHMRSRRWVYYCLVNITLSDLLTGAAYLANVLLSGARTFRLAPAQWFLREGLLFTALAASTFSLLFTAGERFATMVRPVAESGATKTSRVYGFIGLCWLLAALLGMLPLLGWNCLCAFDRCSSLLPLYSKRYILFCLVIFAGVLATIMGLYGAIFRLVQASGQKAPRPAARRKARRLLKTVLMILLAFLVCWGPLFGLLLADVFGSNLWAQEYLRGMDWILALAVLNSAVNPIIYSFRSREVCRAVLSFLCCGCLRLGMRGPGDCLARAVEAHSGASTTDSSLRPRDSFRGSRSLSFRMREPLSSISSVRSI
ROMK primary = ROMK potassium channel modulators, primary screen, cell-based, thallium flux, MLSMR library; ATP-sensitive inward rectifier potassium channel 1 (Homo sapiens), P48048; Tet-inducible ROMK, thallium flux fluorescence; actives lie on both sides; B-score at 10 µM; hit rate 2% among 130,000; AID 1918, 2009;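 active = signal ratio slope over the read window, or its plate-corrected B-score, at least 3 SD from the plate mean, either direction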;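 also: B-score of the F/F0 ratio slope over 7 to 12 s after thallium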
KCC2 mod = KCC2 cotransporter modulators, thallium flux, primary screen, cell-based, HEK293 KCC2, FluoZin-2 fluorescence, MLSMR. Solute carrier family 12 member 5 (Homo sapiens), Q9H2X9. KCC2 cells, thallium flux FluoZin-2 fluorescence. B-score of Tl+ flux slope (higher = more flux/activation; lower = inhibition) at 10 µM. hit rate 2.2% among 190,000. AID 1456, 2008;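 active = thallium flux slope and its plate-corrected score both differing from the plate sample mean at a set confidence after two filtering rounds, in either direction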;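 also: slope of fluorescence scaled to starting intensity during 10 to 20 s after thallium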
RAM network inh = inhibitors of the yeast RAM network, primary screen, dse1pr::URA3 reporter, 5-FOA selection | S. cerevisiae dse1pr::URA3 reporter, 5-FOA growth OD615, 2 d; analog-sensitive cbk1-as2 kinase mutant strain | inhibition, % at 50 µM | hit rate 1.8% among 190,000;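 active = inhibition above a set limit, 3 SD over mean compound inhibition, cut at about 8.4% in these data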;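 also: 0% = DMSO-only wells with no growth and 100% = 10 µM 1-NA-PP1 full growth; inhibition rescues growth on 5-FOA so higher OD means more RAM inhibition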
S1P4 antag = S1P4 receptor antagonists, primary screen, cell-based | Sphingosine 1-phosphate receptor 4 (Homo sapiens), O95977 | S1P4-expressing cells, antagonist mode, reporter read-out | inhibition, % at 4.98 µM | hit rate 0.26% among 220,000; in the data active = inhibition above about 29%;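 also: 0% = wells stimulated with agonist and 100% = vehicle wells without agonist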
KCC2 sec1 = KCC2 modulators in sodium-free buffer, confirmation, cell-based, HEK293 KCC2, thallium flux, secondary assay; shares compounds with KCC2 mod; FluoZin2 fluorescence; active compounds read high; normalised thallium flux (F/F0 slope) at 10 µM; hit rate 15% among 3,700;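 active = thallium flux slope above the same plate's solvent-only control mean plus 3 SD; inconclusive = the two replicate wells disagree; inactive = no significant difference from solvent-only control wells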
KCC2 bumet counter = thallium flux persisting under bumetanide in KCC2 cells, confirmation, counter-screen for KCC2 modulator project, cell-based, HEK293 KCC2, FluoZin2, secondary assay 3. shares compounds with KCC2 mod. HEK293-KCC2 + bumetanide/ouabain; active compounds read high. normalized thallium flux at 10 µM. hit rate 49% among 3,700. AID 1714, 2009;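 active = thallium entry rate above the same plate's blocked-transporter control wells by more than 3 SD; inconclusive = the two repeat wells disagree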;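 also: raw slope of fluorescence over initial fluorescence between 10 and 20 s after thallium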
KCC2 secondary2 = KCC2 modulators without ouabain present, confirmation, cell-based, HEK293 KCC2, thallium flux, FluoZin2, secondary assay 2; shares compounds with KCC2 mod; thallium flux FluoZin2 fluorescence; actives lie on both sides; F/F0 rise rate, 10–20 s post-thallium; normalized thallium flux at 10 µM; hit rate 23% among 3,700;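 active = thallium flux slope more than 3 SD above or below the plate's solvent-only control mean, mostly below; inconclusive = the two repeat wells disagreed; inactive = no significant shift from solvent-only controls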;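 also: raw slope with 0.1% DMSO as baseline and bumetanide as block control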
HEK293 Tl flux = thallium flux modulation in parental HEK cells, confirmation, counter-screen for KCC2 modulator project, cell-based, counterscreen 1; shares compounds with KCC2 mod; thallium flux rate (normalised fluorescence) at 10 µM; hit rate 46% among 3,700; HEK293 parental cells, thallium flux FluoZin2, ouabain; baseline-ratio fluorescence slope, 10–20 s after thallium;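 active = thallium flux rate significantly above the same plate's solvent-only control wells, beyond their mean plus 3 SD; inconclusive = the two replicate wells gave conflicting results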
KCC2 ouabain = KCC2 inhibitors and activators, ouabain retest, confirmation, HEK-KCC2 cells | shares compounds with KCC2 mod | HEK293-KCC2, thallium flux FluoZin2 fluorescence; bidirectional: low = inhibitor, high = activator | raw Tl+ flux slope (below DMSO = inhibition, above = activation) at 10 µM | hit rate 48% among 3,700 | AID 1717, 2009;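 active = thallium flux slope beyond 3 SD from same-plate DMSO control mean in most replicates, usually higher, sometimes lower; inconclusive = repeat tests gave conflicting results; inactive = no significant difference from controls in most replicates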;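 also: slope of initial-normalized fluorescence between seconds 10 and 20 after thallium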
HEK293 Tl flux2 = native HEK Tl+ uptake effects, second counter-screen – HEK cells, counterscreen 2, counter-screen for KCC2 modulator project, confirmation. shares compounds with KCC2 mod. HEK293 parental, thallium flux FluoZin-2 fluorescence slope. thallium flux slope at 10 µM. hit rate 33% among 3,700. AID 1718, 2009;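 active = thallium flux slope above the same plate's solvent-control mean plus 3 SD in both duplicate wells; inconclusive = duplicate wells that disagreed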;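 also: run without ouabain in cells lacking the KCC2 cotransporter; slope of fluorescence scaled to its starting value between 10 and 20 s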
Starred values were filed as active, the others as inactive; ? = inconclusive; . = no result shown. Shown are actives, neighbours in structure and some others; about 5.1% of the full set was active somewhere.

SMILES | S1P3 antag | S1P4 agonist | ROMK primary | KCC2 mod | RAM network inh | S1P4 antag | KCC2 sec1 | KCC2 bumet counter | KCC2 secondary2 | HEK293 Tl flux | KCC2 ouabain | HEK293 Tl flux2
O=C(O)c1ccc(CSc2nnc(COc3ccc(Cl)cc3Cl)o2)cc1 | -24.9 | . | . | -3.11* | 4.2 | . | 0.00611 | ? | 0.0275 | 0.00667 | 0.0169 | 0.00953
Clc1ccc(-c2nn3c(-c4ccccc4)nnc3s2)cc1 | -26.4 | 0.7 | . | -1.64 | 5.2 | -18.4 | . | . | . | . | . | .
Fc1ccc(CN2C3=NCCN3c3ccccc32)cc1 | -3.6 | -0.6 | . | 0.013 | . | -1.6 | . | . | . | . | . | .
Cc1ccc(C(=O)CSc2nnc(-c3ccco3)n2C)cc1 | -6.2 | 0.1 | -0.00746 | -4.75* | 0.5 | 0.2 | 0.00579* | 0.00589 | 0.0312 | 0.00747 | 0.0152* | 0.0102
CCOc1cc(NC(=S)NCCCN2CCOCC2)c(OCC)cc1NC(=O)C1CC1 | -2.0 | 5.5 | . | 0.458 | 1.1 | -13.6 | . | . | . | . | . | .
COc1ccc(CCC(=O)NCc2cn3ccccc3n2)cc1 | 26.4 | -0.6 | 0.0295 | 0.24 | . | -9.2 | . | . | . | . | . | .
COC(=O)CN1C(=O)N/C(=C/c2ccc(OC)cc2)C1=O | -1.5 | -1.8 | -0.0446 | 0.705 | 0.6 | 4.7 | . | . | . | . | . | .
C=CCNC(=S)NC(=O)c1oc2ccccc2c1C | -5.6 | -1.6 | 0.779 | 10.5* | 5.1 | -13.2 | 0.0112 | 0.0352* | 0.0335 | 0.0206* | 0.0415* | 0.0119*
COc1ccc(CC(=O)NC(C)c2nnc(SCC(=O)Nc3cc(C)ccc3OC)n2C)cc1 (stereo unspecified) | -8.3 | -0.8 | -0.0327 | 0.267 | 0.7 | -0.1 | . | . | . | . | . | .
CCOC(=O)C1=C(CC)Nc2ccccc2N=C1NC(=O)c1oc2ccccc2c1C | 3.9 | 1.5 | . | -3.38 | 4.3 | 0.3 | . | . | . | . | . | .
CCNC(=S)N/N=C(\C)c1ccc2ccccc2c1OC(F)F | -12.4 | -1.2 | -0.00362 | 7.69* | 3.0 | 3.0 | 0.0121* | 0.0625* | 0.0371 | 0.0218* | 0.0456* | 0.0149*
COc1cc(CN2CCN(C(=O)CC(C)C)CC2)cc(OC)c1O | -18.4 | -0.2 | . | -0.243 | 0.6 | -11.6 | . | . | . | . | . | .
Cc1nc(N2CCOCC2)nc(OCCN2CCOCC2)c1[N+](=O)[O-] | -6.7 | 0.6 | . | 0.662 | 1.0 | -2.6 | . | . | . | . | . | .
CCS(=O)(=O)Nc1ccc(C2=NN(S(C)(=O)=O)C(c3cccs3)C2)cc1 (stereo unspecified) | -7.7 | -1.9 | -0.746 | -1.47 | 0.2 | 14.4 | . | . | . | . | . | .
O=C(Nc1ccc(Cc2ccncc2)cc1)c1cccc([N+](=O)[O-])c1 | -2.1 | 1.1 | . | -4.17* | 0.9 | -15.9 | 0.00485 | ? | 0.0236* | 0.00791 | ? | 0.0107
O=C(Nc1ccc(N2CCCCC2)c(Cl)c1)c1ccc(N2CCOCC2)c([N+](=O)[O-])c1 | . | -0.9 | . | . | 1.1 | -0.8 | . | . | . | . | . | .
COc1ccc(CNC(=O)C2CCCN2S(=O)(=O)c2ccc(F)cc2)cc1 (stereo unspecified) | -3.1 | -1.1 | 0.837 | -0.605 | 0.9 | -17.0 | . | . | . | . | . | .
CCOCCCNC(=O)/C(C#N)=C/c1cc(C)c(O)c(C)c1 | 5.0 | 1.5 | 1.51 | -0.486 | 2.5 | 5.2 | . | . | . | . | . | .
CCOc1ccc(/C=C2\SC(=S)NC2=O)cc1OC | -3.0 | 0.2 | -0.0465 | 9.4* | 6.0 | -16.4 | 0.0129* | 0.0205* | ? | 0.0159* | 0.0227 | 0.012*
CCn1c(=O)cc(OCC(=O)N2CCN(c3cccc(C(F)(F)F)c3)CC2)c2ccccc21 | -6.5 | -3.0 | . | -1.73 | 2.8 | -6.2 | 0.00793 | 0.00578 | 0.0283 | 0.00646 | ? | 0.0103
Nc1nc(-c2ccc(Br)cc2)cs1 | -8.5 | -0.8 | . | -1.75 | 1.6 | 11.2 | . | . | . | . | . | .
O=C(CCc1nc2ccccc2s1)N1CCN(S(=O)(=O)c2cccs2)CC1 | 19.0 | -3.3 | -0.813 | -4.11* | 1.0 | -6.0 | 0.00704 | 0.00528 | 0.0377 | 0.00405 | 0.0181 | 0.011
Cn1c(SCC(=O)c2cc(Cl)c(Cl)s2)nnc1-c1ccco1 | 4.2 | 0.6 | . | -5.32* | . | 14.1 | 0.00712 | 0.0301* | 0.0323 | 0.0223* | 0.0247 | 0.0168*
CC1CCN(S(=O)(=O)c2ccc(C(=O)Nc3ccccc3-c3nc4ccccc4[nH]3)cc2)CC1 | -16.8 | 0.9 | 0.127 | 1.55 | 3.1 | -13.2 | . | . | . | . | . | .
Cc1sc2nc(C3CC3)nc(SCC(=O)N3CCCc4ccccc43)c2c1C | -11.7 | 1.7 | -0.0588 | 8.5* | 9.2* | -12.2 | 0.0105 | 0.0192* | 0.0316 | 0.0129* | ? | 0.012*
COc1ccccc1NC(=O)Cn1cnc2c(nnn2-c2ccc(C)cc2)c1=O | -14.0 | 2.1 | -1.11 | 0.066 | 6.1 | -4.2 | . | . | . | . | . | .
CCN(CC)CCCN1C=C2C(=O)C(C)(OC(=O)C3CCCC3)C(=O)C=C2C=C1c1ccsc1 (stereo unspecified) | . | . | . | 1.23 | . | . | . | . | . | . | . | .
Cc1c(C(=O)NCc2ccccn2)oc2ccc(S(=O)(=O)N3CCOCC3)cc12 | . | -1.6 | 0.224 | 5.2* | -1.0 | 0.6 | 0.00524 | ? | ? | 0.00787 | 0.0194 | 0.0109
C[C@@H](Oc1ccccc1)c1nnn(Cc2ccccc2)c1-c1c([C@@H](C)Oc2ccccc2)nnn1Cc1ccccc1 | . | . | . | 0.64 | . | . | . | . | . | . | . | .
C/C(=N\NC(=O)c1ccc(Cl)cc1)c1cccs1 | 2.3 | -0.7 | -0.766 | 25.2* | 3.2 | 3.5 | 0.00596 | 0.0396* | 0.0496* | 0.0337* | 0.0406* | 0.029*

From PubChem
